High-throughput results (PubChem)
Pf apPOL inh = Pf-apPOL DNA polymerase inhibition | Recombinant Pf-apPOL, molecular beacon fluorescence, 1.5 h | inhibition, % at 10 µM | 210,000 tested, 0.25% active
mHTT-CaM PPI inh = disrupts binding of mutant huntingtin to calmodulin; AlphaScreen His-mHTT/GST-CaM binding, luminescence; inhibition, % at 15 µM; 190,000 tested, 3.6% active
Target sequence (P42858 whole entry, looked up, change not shown): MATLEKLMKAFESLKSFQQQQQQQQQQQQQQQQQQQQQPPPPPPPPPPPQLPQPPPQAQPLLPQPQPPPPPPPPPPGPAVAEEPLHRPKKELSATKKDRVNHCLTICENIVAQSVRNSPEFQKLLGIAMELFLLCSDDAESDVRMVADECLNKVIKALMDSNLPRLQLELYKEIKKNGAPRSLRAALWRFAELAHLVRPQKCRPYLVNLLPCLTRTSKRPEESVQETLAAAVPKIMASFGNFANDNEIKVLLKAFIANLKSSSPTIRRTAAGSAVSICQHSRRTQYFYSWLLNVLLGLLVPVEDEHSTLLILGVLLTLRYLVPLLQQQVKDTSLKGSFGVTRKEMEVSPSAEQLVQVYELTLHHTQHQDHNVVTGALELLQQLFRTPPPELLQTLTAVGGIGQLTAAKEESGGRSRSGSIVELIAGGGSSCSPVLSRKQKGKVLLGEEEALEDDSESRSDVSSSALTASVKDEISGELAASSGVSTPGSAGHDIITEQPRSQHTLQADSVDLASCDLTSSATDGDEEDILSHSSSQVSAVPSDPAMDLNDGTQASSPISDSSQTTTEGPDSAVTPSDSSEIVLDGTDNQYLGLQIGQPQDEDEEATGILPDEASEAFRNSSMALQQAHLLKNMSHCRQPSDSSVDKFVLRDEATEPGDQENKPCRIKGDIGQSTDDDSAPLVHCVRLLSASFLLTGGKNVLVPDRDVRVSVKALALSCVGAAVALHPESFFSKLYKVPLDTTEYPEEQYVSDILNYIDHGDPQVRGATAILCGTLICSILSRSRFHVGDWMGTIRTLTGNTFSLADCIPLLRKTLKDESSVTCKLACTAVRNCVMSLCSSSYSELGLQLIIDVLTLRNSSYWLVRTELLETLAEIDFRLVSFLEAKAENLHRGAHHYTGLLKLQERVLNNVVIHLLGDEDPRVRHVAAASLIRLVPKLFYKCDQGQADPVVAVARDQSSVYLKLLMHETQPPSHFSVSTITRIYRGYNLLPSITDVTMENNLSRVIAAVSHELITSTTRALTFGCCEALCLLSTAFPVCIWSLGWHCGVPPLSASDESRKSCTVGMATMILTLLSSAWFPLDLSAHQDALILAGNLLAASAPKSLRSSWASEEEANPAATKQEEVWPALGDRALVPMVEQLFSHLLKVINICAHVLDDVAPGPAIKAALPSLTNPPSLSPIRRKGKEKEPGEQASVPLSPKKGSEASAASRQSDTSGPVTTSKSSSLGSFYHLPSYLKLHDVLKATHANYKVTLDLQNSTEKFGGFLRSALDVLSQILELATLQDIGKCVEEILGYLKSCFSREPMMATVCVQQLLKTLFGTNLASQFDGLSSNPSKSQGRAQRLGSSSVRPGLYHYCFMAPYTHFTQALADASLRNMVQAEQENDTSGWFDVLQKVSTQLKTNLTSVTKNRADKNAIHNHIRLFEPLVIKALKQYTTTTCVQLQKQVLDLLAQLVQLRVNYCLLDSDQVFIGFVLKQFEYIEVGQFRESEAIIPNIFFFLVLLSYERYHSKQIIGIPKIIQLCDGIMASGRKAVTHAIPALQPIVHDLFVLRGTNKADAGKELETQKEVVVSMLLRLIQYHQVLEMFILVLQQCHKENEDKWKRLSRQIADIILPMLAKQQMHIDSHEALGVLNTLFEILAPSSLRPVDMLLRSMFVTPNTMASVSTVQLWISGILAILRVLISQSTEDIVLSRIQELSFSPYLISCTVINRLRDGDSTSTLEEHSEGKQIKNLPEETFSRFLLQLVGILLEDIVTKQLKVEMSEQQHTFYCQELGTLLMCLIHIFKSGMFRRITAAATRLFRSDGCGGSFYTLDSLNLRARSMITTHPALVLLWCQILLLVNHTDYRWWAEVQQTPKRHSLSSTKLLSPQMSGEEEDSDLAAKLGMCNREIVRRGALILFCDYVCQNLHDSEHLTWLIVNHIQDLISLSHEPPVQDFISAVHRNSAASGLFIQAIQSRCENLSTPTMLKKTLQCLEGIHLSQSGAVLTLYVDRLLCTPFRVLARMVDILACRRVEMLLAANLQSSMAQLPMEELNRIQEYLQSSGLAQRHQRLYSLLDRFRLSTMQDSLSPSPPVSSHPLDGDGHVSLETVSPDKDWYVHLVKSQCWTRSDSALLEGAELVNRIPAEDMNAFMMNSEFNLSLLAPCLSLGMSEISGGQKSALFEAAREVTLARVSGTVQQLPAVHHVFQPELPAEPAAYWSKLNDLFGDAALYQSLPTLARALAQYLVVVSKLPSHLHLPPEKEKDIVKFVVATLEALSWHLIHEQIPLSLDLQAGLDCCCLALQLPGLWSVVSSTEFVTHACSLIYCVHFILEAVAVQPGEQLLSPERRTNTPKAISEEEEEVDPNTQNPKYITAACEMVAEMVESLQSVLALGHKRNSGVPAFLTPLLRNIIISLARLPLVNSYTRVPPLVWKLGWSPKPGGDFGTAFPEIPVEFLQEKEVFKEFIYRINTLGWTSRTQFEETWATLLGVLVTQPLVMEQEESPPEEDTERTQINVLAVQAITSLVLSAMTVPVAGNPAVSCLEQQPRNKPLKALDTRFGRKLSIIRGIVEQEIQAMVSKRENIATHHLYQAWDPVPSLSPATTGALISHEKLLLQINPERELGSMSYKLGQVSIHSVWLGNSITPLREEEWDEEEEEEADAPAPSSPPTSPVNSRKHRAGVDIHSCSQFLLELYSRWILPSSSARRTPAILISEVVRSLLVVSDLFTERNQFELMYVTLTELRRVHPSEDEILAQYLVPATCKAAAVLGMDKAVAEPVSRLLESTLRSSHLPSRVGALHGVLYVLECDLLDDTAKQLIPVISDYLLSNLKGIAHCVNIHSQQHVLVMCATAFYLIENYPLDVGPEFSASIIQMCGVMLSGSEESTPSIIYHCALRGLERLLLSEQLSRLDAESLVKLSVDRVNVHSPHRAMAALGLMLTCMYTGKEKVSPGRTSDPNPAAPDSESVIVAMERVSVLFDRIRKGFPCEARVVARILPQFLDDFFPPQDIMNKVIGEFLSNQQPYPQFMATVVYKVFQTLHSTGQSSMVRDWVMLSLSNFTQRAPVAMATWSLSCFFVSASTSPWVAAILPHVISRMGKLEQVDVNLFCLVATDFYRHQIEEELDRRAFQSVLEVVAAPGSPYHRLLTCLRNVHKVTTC
Of the large screens only hits and unclear results are named; the others gave an inactive call. Shown are actives, neighbours in structure and some others; about 3.6% of the full set was active somewhere. No stated cut-off is given here; in the data, active means inhibition above about 50%; inactive means the rest.

COc1ccc(C2CC(=O)c3c(SCc4ccccc4)sc(C#N)c3C2)cc1 (centres undefined)	none (no result: mHTT-CaM PPI inh)
Cc1nccn1S(=O)(=O)c1ccc(Cl)cc1	none
CCc1sc2sncc2c1Br	none
COc1cccc(C2=NC(C)(CC(C)C)NC(c3ccccc3O)C2)c1 (centres undefined)	mHTT-CaM PPI inh 98
O=C(O)C1CC=CCC1c1ccc(Cl)cc1Cl (centres undefined)	none (no result: mHTT-CaM PPI inh)
CCNC(=O)C(=O)Nc1cc(OC)ccc1OC	none
O=C(O)c1cccc2c1NC(c1ccc(Cl)cc1Cl)C1CC=CC21 (centres undefined)	mHTT-CaM PPI inh 56
COc1ccc(NC(=O)c2c(NCc3ccccn3)sc3c2CCC3)cc1	mHTT-CaM PPI inh 59
O=C(O)c1cccc(N=Cc2cccc([N+](=O)[O-])c2O)c1	Pf apPOL inh 83
COc1ccc(-c2cc(C(=O)N3CCC(Cc4ccccc4)CC3)no2)cc1	none
COc1ccc(-c2cc3n(n2)CCCN(C(=O)c2ccsc2)C3)cc1OC	none
O=C(CN1C(=O)c2ccccc2C1=O)Nc1cccc(C(F)(F)F)c1	none
Fc1cccc(Cl)c1C1Nc2cccc3cccc(c23)N1	none (no result: Pf apPOL inh)
COC[C@@H]1CCCN1c1ccc2c(c1)O[C@@H](COCc1ccccc1)CN([C@H](C)c1ccccc1)S2(=O)=O	none
Nc1nnnn1CC(=O)Nc1ccc([N+](=O)[O-])cc1	none
CCN1C=C(C(=O)OCc2cccc(F)c2)C(C)=NS1(=O)=O	none
O=C(c1cccc(F)c1)N1CCCC(c2ccnc(-c3ccc(F)cc3)n2)C1 (centres undefined)	mHTT-CaM PPI inh 54
Cc1ccccc1OCC(=O)N1N=C(c2ccc(Br)cc2)CC1(O)C(F)(F)F (centres undefined)	mHTT-CaM PPI inh 93
COc1cc(/C=C2/N=C(c3cccc(F)c3)OC2=O)cc(OC)c1	none
Cc1cc(NC(=O)CCCn2nc(-c3cccs3)ccc2=O)sn1	none
COc1cc(CNc2ccc(C)c(C)c2)cc(OC)c1	mHTT-CaM PPI inh 69.1
CSc1ccc(C2Oc3ccccc3C3=C2C(c2cccs2)n2ncnc2N3)cc1 (centres undefined)	none
O=C(Nc1nc2n(n1)C(c1ccccc1)C=C(c1ccccc1)N2)c1ccccc1 (centres undefined)	mHTT-CaM PPI inh 59
O=C(Cc1csc(NC(=O)c2ccccc2)n1)Nc1ccc(F)c(Cl)c1	none
O=C1CC[C@@H](O)CCN1CC[C@H](Sc1ccccc1)c1ccccc1	none
Cc1cccc(NC(=O)N2CCCC2c2cccc(F)c2)c1C (centres undefined)	none
COc1ccc(C(C[N+](=O)[O-])c2c(C)[nH]c3ccccc23)cc1OC (centres undefined)	none
O=C(NC(=S)Nc1ccc(Cl)cc1)c1ccc([N+](=O)[O-])o1	none (no result: mHTT-CaM PPI inh)
CC(=NOC(=O)c1ccc([N+](=O)[O-])cc1)c1cc(C(C)(C)C)cc2c1CCC2(C)C	none (no result: mHTT-CaM PPI inh)
Cc1nc(C(=O)NCCc2ccc(Cl)cc2)c(C)n1C1CCN(S(C)(=O)=O)CC1	mHTT-CaM PPI inh 61
COCCNC(=O)CN1C(=O)/C(=C/c2ccc(Cl)cc2)Sc2ccccc21	none
CCN1CCN(c2ncc3c(n2)CCN(Cc2cc(Br)cs2)C3)CC1	none
N=c1c(C(=O)NCc2ccccc2)cc2c(=O)n3ccccc3nc2n1Cc1ccco1	mHTT-CaM PPI inh 85.0
Cc1ccc2nc(-c3cc(N=Cc4cccc([N+](=O)[O-])c4O)ccc3O)[nH]c2c1	mHTT-CaM PPI inh 59
CC(=O)N1CCN(c2nc(CC(C)C)nc(C)c2Cc2ccccc2F)CC1	none
COc1ccc(S(=O)(=O)N=C2C(C)=CC(=O)C(S(=O)(=O)c3ccccc3)=C2C)cc1	none
Cc1nn(Cc2ccccc2)c(C)c1S(=O)(=O)O	none
COc1ccc(C(=O)Nc2nnc(C3CC(=O)N(c4ccccc4)C3)o2)cc1OC (centres undefined)	mHTT-CaM PPI inh 61
O=C1Nc2ccc(Br)cc2C1(O)Cc1ccccn1 (centres undefined)	none
N#Cc1ccc(Oc2ccc(C(=O)Nc3ccccc3)cc2)cc1	Pf apPOL inh 68.3
Cc1ccccc1C(=O)N1CCC(c2nc(CCNC(=O)C(C)C)cs2)CC1	none
CC(=O)Nc1ccc2cccc(O)c2n1	mHTT-CaM PPI inh 100
Cc1ccc(-c2csc(Nc3ccc(F)cc3)n2)cc1	none
Cc1cccc(C(=O)Nc2c3c(nn2-c2ccc(C)cc2C)CSC3)c1	none
O=C(Cc1ccc(F)cc1)Nc1nnc(C2CC(=O)N(c3ccc(Cl)cc3)C2)o1 (centres undefined)	mHTT-CaM PPI inh 67
O=C(Nc1ccccc1)Nc1nccn(-c2cccc(F)c2)c1=O	none
O=C(CN1CCCC(COCc2ccccc2)C1)NCc1ccc2c(c1)OCO2 (centres undefined)	none
CCc1ccc(Oc2cc(N3CCC(C(=O)NCc4ccco4)CC3)ncn2)cc1	none
COc1ccc(OC)c(NC(=O)c2c(NC(=O)CN3CCOCC3)sc3c2CCC3)c1	none
O=C(CN1CCN(C(=O)Nc2ccccc2)CC1=O)NC1CCCC1	none
OCCNCCOc1ccc(Cl)cc1	Pf apPOL inh 77
COCCN1CCC(CNC(=O)Nc2ccccc2)CC1	none
Cc1ccc(N=Cc2cc3c(cc2[N+](=O)[O-])OCO3)cc1Br	mHTT-CaM PPI inh 69.0
Cc1ccc(CCNC(=O)CN(C)S(=O)(=O)c2ccc3[nH]c4c(c3c2)CCCC4)cc1	mHTT-CaM PPI inh 59
Oc1ccc(Br)cc1C1=NNC(c2cccs2)C1 (centres undefined)	none
O=C1c2ccccc2C(=O)c2c1oc1c3c(ccc21)OCN(CCCn1ccnc1)C3	mHTT-CaM PPI inh 100
COc1ccc(CNS(=O)(=O)c2c(C)n[nH]c2C)cc1	none
CCN1CCN(C(=O)CN2C(=O)/C(=C/c3ccc(C(F)(F)F)cc3)Sc3ccccc32)CC1	mHTT-CaM PPI inh 68
O=C(NCCCN1CCCc2ccccc21)C1CCN(c2nnc3ccccn23)CC1	none
CCN(CC)CCCNC(=O)Cc1cn(C)c2ccccc12	none
CC(=O)NCc1csc(C2CCN(S(=O)(=O)c3ccc(C)c(F)c3)CC2)n1	none
COc1ccc(C(=O)Nc2c3c(nn2-c2ccc(C)cc2C)CSC3)cc1	none
Cc1nc(-c2cnccn2)nc2c1CCC(=O)N2Cc1ccc(F)cc1	none
COc1ccc(NC(NC(=O)c2ccc([N+](=O)[O-])cc2)C(Cl)(Cl)Cl)cc1 (centres undefined)	mHTT-CaM PPI inh 53
O=C1CC(N2CCN(CCOCCO)CC2)C(=O)N1c1ccc(N=Nc2ccccc2)cc1 (centres undefined)	none
Cc1cccc(-c2nc(C)c(CCNC(=O)Cc3ccc(F)cc3)s2)c1	none
COc1ccc(CN2CCC(O)CC2)cc1	none
O=C1CCC[C@@H]2C[C@@]3(C[C@@H]4CCN1[C@H]24)Nc1cc(Cl)ccc1NC3=NC1CCCCC1	none
O=[N+]([O-])c1ccc(CN2CCN(C/C=C/c3ccccc3)CC2)cc1	none
COc1ccc(/C=C2\CCC3=C2OC(N)=C(C#N)C3c2ccc(OC)cc2)cc1 (centres undefined)	mHTT-CaM PPI inh 63
CC(=O)c1ccc(OCc2cn(CC(=O)c3ccc(O)cc3)nn2)cc1	none
COc1ccccc1CC(=O)N1CCCn2nc(-c3cccc(C)c3)cc2C1	none
Nc1ccc2nc(Cc3nc4ccc(N)cc4[nH]3)[nH]c2c1	mHTT-CaM PPI inh 79
CCc1onc(C)c1C1CCCN1Cc1cc(OC)c(OC)cc1OC (centres undefined)	none
CN1N=Nc2ccc(Br)cc2C1c1ccccc1 (centres undefined)	none
CCN(CC)c1ccc2cc(C(=O)NC(C)=O)c(=Nc3ccc(F)c(Cl)c3)oc2c1	none
